Laboratory results reported in PubChem BioAssay (NCATS).
Inconclusive results are not listed. Where a call stands in place of a potency, no number is given. Activity calls are given as the source filed them. The call rests on the fitted dose curve; in most records, active means well fitted inhibition curve with a large enough effect; inconclusive means small, poorly fitted or top-dose-only effect; inactive means flat fitted curve, though single readings scatter.

Assays:
Assay in all cases: qHTS profiling for inhibitors of Plasmodium falciparum proliferation (AID 504749); further: nearly all actives have a fitted effect of over 60% in size
Details in all cases: P. falciparum in erythrocytes, SYBR Green DNA, 72 h; series mostly up to 28.7 µM
CP305 = test system: CP305
Outline: (§1)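 Each compound contacts P. falciparum-infected red blood cells for 72 h at 37 C; lysis buffer (Tris, EDTA, saponin, Triton X, SYBR Green I) is added and fluorescence measured next morning; values normalized to controls.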

CP315 = test system: CP315
Outline: as §1

CP325 = test system: CP325
Outline: as §1

CP329 = test system: CP329
Outline: as §1

CP335 = test system: CP335
Outline: as §1

DFO2036 = test system: DFO2036
Outline: as §1

DIV14 = test system: DIV14
Outline: as §1

DIV17 = test system: DIV17
Outline: as §1

DIV30 = test system: DIV30
Outline: as §1

Dd2 = test system: Dd2
Outline: as §1

ECU = test system: ECU
Outline: as §1

FAB9 = test system: FAB9
Outline: as §1

GB4 = test system: GB4
Outline: as §1

HB3 = test system: HB3
Outline: as §1

ICS = test system: ICS
Outline: as §1

JCK = test system: JCK
Outline: as §1

N140 = test system: N140
Outline: as §1

P93_24 = test system: P93_24
Outline: as §1

PAD = test system: PAD
Outline: as §1

P94_40 = test system: P94_40
Outline: as §1
Potency means the concentration at half of the fitted maximal effect.

Row | SMILES | Potency (CP305) | Potency (CP315) | Potency (CP325) | Potency (CP329) | Potency (CP335) | Potency (DFO2036) | Potency (DIV14) | Potency (DIV17) | Potency (DIV30) | Potency (Dd2) | Potency (ECU) | Potency (FAB9) | Potency (GB4) | Potency (HB3) | Potency (ICS) | Potency (JCK) | Potency (N140) | Potency (P93_24) | Potency (PAD) | Potency (P94_40)
1 | Cc1cc(O)ccc1Cl | inactive | inactive | inactive | inactive | inactive | inactive | inactive | inactive | inactive | inactive | inactive | inactive | inactive | inactive | inactive | inactive | inactive | inactive | inactive | 
2 | NC1=NC(=O)N2CC12 (stereo unspecified) |  | inactive | inactive | inactive |  |  | inactive |  | inactive |  |  | inactive |  |  | 11.2 µM (active) | inactive | inactive |  |  | 
3 | Cc1ccc(Cl)c(O)c1 | inactive | inactive | inactive | inactive | inactive | inactive | inactive | inactive | inactive | inactive | inactive | inactive | inactive | inactive | inactive | inactive | inactive | inactive | inactive | inactive
4 | COC(=O)c1cncn1C(C)c1ccccc1 (stereo unspecified) | inactive | inactive | inactive | inactive | inactive |  | inactive | inactive | inactive |  |  |  | inactive |  |  |  |  |  |  | 
5 | COC(C)(C)CCCC(C)C/C=C/C(C)=C/C(=O)OC(C)C (stereo unspecified) |  | inactive |  |  |  | inactive |  |  |  |  |  | inactive |  |  |  |  |  | 8.91 µM (active) |  | 
6 | c1ccc(C2(c3ccccc3)CC2C2=NCCN2)cc1 (stereo unspecified) | inactive | inactive | inactive | inactive | inactive | inactive |  |  | inactive | inactive | inactive | inactive |  | inactive |  | inactive | inactive | inactive | inactive | inactive
7 | CN[C@@H]1C[C@@H](c2ccc(Cl)c(Cl)c2)c2ccccc21 |  | inactive | inactive | inactive |  |  | 5.36 µM (active) | 7.57 µM (active) |  | 10 µM (active) |  | inactive |  |  | 10 µM (active) | inactive |  |  |  | 
8 | COC(=O)[C@@H](N)CCCN=C(N)N[N+](=O)[O-] | inactive | inactive | inactive | inactive | inactive | inactive | inactive | inactive | inactive | inactive | inactive | inactive | inactive | inactive | inactive | inactive | inactive | inactive | inactive | inactive
9 | CCCN1CCC[C@H](c2cccc(O)c2)C1 | inactive | inactive | inactive | inactive | inactive | inactive | inactive |  | inactive |  | inactive | inactive |  | inactive |  | inactive | inactive | inactive | inactive | inactive
10 | C[C@]12CCC(=O)C(O)=C1CC[C@@H]1[C@H]3CCC(=O)[C@@]3(C)CC[C@@H]12 | inactive | inactive | inactive | inactive | inactive |  |  |  | inactive | inactive | inactive | inactive | inactive | inactive | inactive | inactive |  |  | inactive | 
11 | CCCCCCCCCCCCCCCC[N+](C)(C)C |  |  | 12 µM (active) | 10.7 µM (active) | 8.49 µM (active) |  | 6.75 µM (active) | 8.49 µM (active) |  |  | 8.91 µM (active) |  | 4.78 µM (active) |  | 7.08 µM (active) |  |  |  |  | 
12 | C1CCC(NC2CCCCC2)CC1 | inactive | inactive | inactive | inactive | inactive | inactive | inactive | inactive | inactive | inactive | inactive | inactive | inactive | inactive | inactive | inactive | inactive | inactive | inactive | inactive
13 | C=CCN1CC[C@]23CCCCC2[C@H]1Cc1ccc(O)cc13 (stereo partly specified) | inactive | inactive | inactive | inactive | inactive | inactive | inactive | inactive | inactive | 11.2 µM (active) | inactive | inactive |  | inactive | inactive | inactive | inactive | inactive | inactive | inactive
14 | CN1C2CCC1CC(OC(=O)c1cc(Cl)cc(Cl)c1)C2 (stereo unspecified) | inactive | inactive | inactive | inactive | inactive | inactive |  |  | inactive | inactive |  | inactive | inactive | inactive |  | inactive | inactive | inactive | inactive | inactive
15 | O=[N+]([O-])c1ccc([As](=O)(O)O)cc1 | 7.57 µM (active) | 12 µM (active) | 9.53 µM (active) | 12 µM (active) | 4.78 µM (active) | 5.01 µM (active) | 10.7 µM (active) | 12 µM (active) | 8.49 µM (active) | 3.98 µM (active) | 3.55 µM (active) |  | 8.49 µM (active) | 12.6 µM (active) | 8.91 µM (active) |  | 4.47 µM (active) | 5.01 µM (active) | 7.94 µM (active) | 7.08 µM (active)
16 | NC(=O)CN1CC(O)CC1=O (stereo unspecified) | inactive | inactive | inactive | inactive | inactive | inactive | inactive | inactive | inactive | inactive | inactive | inactive | inactive | inactive | inactive | inactive | inactive | inactive | inactive | inactive
17 | CN(C)[C@@H]1C(=O)C(C(N)=O)=C(O)[C@@]2(O)C(=O)C3=C(O)c4c(O)cccc4[C@@](C)(O)[C@H]3[C@H](O)[C@@H]12 | inactive | inactive | inactive | inactive |  |  | inactive | inactive |  | 3.55 µM (active) | inactive | inactive |  |  |  | inactive |  |  |  | 
18 | CC(C)NC(C)Cc1ccc(I)cc1 (stereo unspecified) | inactive | inactive | inactive | inactive |  | inactive |  |  |  |  | inactive | inactive |  | inactive | inactive | inactive | inactive | inactive | inactive | inactive
19 | CC(=O)[O][Hg][c]1ccccc1 | 4.26 µM (active) |  | 6.01 µM (active) |  | 5.36 µM (active) | 3.98 µM (active) | 4.78 µM (active) | 4.26 µM (active) |  | 0.126 µM (active) | 10 µM (active) | 3.98 µM (active) | 4.26 µM (active) | 6.31 µM (active) | 3.55 µM (active) | 3.98 µM (active) | 3.55 µM (active) | 5.01 µM (active) | 6.31 µM (active) | 3.55 µM (active)
20 | CCCCc1ccc(C(=O)O)nc1 | inactive | inactive | inactive | inactive | inactive | inactive |  | inactive | inactive | inactive | inactive | inactive | inactive | inactive | inactive | inactive | inactive | inactive | inactive | inactive
21 | C#CC1(O)CCC2C3CCC4=CC(=O)CCC4(C)C3CCC21C (stereo unspecified) | inactive | inactive | inactive | inactive | inactive | inactive | inactive | inactive | inactive | inactive | inactive | inactive | inactive | inactive | inactive | inactive | inactive | inactive | inactive | inactive
22 | CC[N+]1(CCOC(=O)C(O)(c2ccccc2)c2ccccc2)CCCCC1 | inactive | inactive | inactive | inactive | inactive | inactive | inactive | inactive | inactive | inactive | inactive | inactive | inactive | inactive | inactive | inactive | inactive |  | inactive | inactive
23 | CC(=O)OCC1=C(C(=O)O)N2C(=O)[C@@H](N)[C@@H]2SC1 | inactive | inactive | inactive | inactive | inactive |  | inactive | inactive | inactive | inactive | inactive | inactive | inactive | inactive | inactive | inactive |  |  |  | 
24 | CCCCCCCCCC(CC)c1ccc(S(=O)(=O)O)cc1 (stereo unspecified) | inactive | inactive | inactive | inactive | inactive | inactive | inactive | inactive | inactive | inactive | inactive | inactive | inactive | inactive | inactive | inactive | inactive | inactive | inactive | inactive
25 | O=C(O)C(Cl)Cl | inactive | inactive | inactive | inactive | inactive | inactive | inactive | inactive | inactive | inactive | inactive | inactive | inactive | inactive | inactive | inactive | inactive | inactive | inactive | inactive
26 | O=C(O)COc1ccccc1 | inactive | inactive | inactive | inactive | inactive | inactive | inactive | inactive | inactive | inactive | inactive | inactive | inactive | inactive | inactive | inactive | inactive | inactive | inactive | inactive
